Bioassay records (PubChem)
AmpC inh no detg – inhibitors of E. coli AmpC beta-lactamase without detergent; Potency, µM (highest dose often 57.1 µM), for inactives: at the highest dose activity change, negative = inhibition, hits mostly inhibitors; AmpC nitrocefin hydrolysis, absorbance 480 nm, 0.0001% Triton; P00811; 0.52% of 330,000 active;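 note: plate controls were no compound for no effect and no enzyme for full effect; nearly all actives have a fitted effect of over 20% in size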
Target sequence (P00811 whole entry, looked up): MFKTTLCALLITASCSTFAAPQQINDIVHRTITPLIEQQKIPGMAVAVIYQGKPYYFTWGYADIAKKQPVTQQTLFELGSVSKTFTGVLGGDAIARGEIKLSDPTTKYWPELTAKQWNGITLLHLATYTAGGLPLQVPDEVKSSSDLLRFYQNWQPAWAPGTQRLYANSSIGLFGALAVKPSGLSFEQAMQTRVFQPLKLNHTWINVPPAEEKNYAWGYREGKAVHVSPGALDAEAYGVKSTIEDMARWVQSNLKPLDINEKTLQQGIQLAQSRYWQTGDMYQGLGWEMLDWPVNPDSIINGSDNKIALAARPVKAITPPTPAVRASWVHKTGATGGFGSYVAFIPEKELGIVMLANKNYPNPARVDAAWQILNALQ
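AmpC (5.3 nM in the dispensed reagent) in 20 mM phosphate pH 7.0 with 0.01% (detergent screen) or 0.0001% Triton X-100 was preincubated with compounds for 15 min at room temperature. Nitrocefin was then added from an 800 uM solution, and hydrolysis was followed at 480 nm.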
RE007 growth inh – less growth of the S. pombe RE007 Vpr strain. S. pombe RE007 Vpr strain, BacTiter-Glo ATP luminescence, 24 h. Potency, µM (top dose mostly 92.2 µM), for the others: top-dose activity change, negative = less growth, actives largely listed as inhibitors. 0.21% of 360,000 active; active = well fitted falling curve with a large enough effect; inconclusive = small, poorly fitted or top-dose-only effect; inactive = no such curve, though single readings can be large or run the other way; note: nearly all actives have a fitted effect of over 50% in size
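Fission yeast strain RE007, carrying one chromosomally integrated HIV-1 vpr copy, was seeded at OD 0.01 in PMG+AL medium with 23 nL pinned compound. After 24 h at 30 °C and 99% humidity, viability was read by BacTiter-Glo luminescence.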
AmpC detergent – blocks E. coli AmpC beta-lactamase in detergent assay; AID 485294; 0.041% of 370,000 active; P00811; AmpC hydrolysis of nitrocefin, absorbance 480 nm, 0.01% Triton; Potency, µM (titrated, usually from 114 µM), for inactives: at the highest dose activity change, negative = inhibition, most hits filed as inhibitors;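 note: 0% = no-compound wells and -100% = no-enzyme wells; nearly all actives have a fitted effect of over 25% in size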
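AmpC (5.3 nM in the dispensed reagent) in 20 mM phosphate pH 7.0 with 0.01% (detergent screen) or 0.0001% Triton X-100 was preincubated with compounds for 15 min at room temperature. Nitrocefin was then added from an 800 uM solution, and hydrolysis was followed at 480 nm.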
AMA1-RON2 inh – AMA1-RON2 (P. falciparum) interaction inhibition; 0.2% of 360,000 active; AlphaScreen AMA1-biotinylated RON2 peptide binding; Potency, µM (series often up to 58.2 µM), for the others: at the highest dose activity change, negative = inhibition, actives largely listed as inhibitors; AID 720542;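 note: 0% = vehicle wells and -100% = peptide control; nearly all actives have a fitted effect of over 45% in size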
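AMA1 (3D7) with his tag at 25 nM final met compounds first, then biotinylated RON2 peptide at 25 nM; detection used donor plus acceptor beads, 10 µg/mL apiece, read by AlphaScreen after 30 min at room temperature.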
* = called active by the depositor; ? = inconclusive; . = no result given; ! = not active in a repeat; [ ] = remark or other dose. A selection: hits, their analogues and other compounds. The true share with any hit is near 0.79%. Unless noted, calls come from the whole dose curve; as a rule, active = well fitted curve in the direction sought with a large enough effect; inconclusive = small, poorly fitted or top-dose-only effect, or another doubt; inactive = no such curve, though single readings can be large; an effect the other way counts as inactive or inconclusive. Unless noted, % is set by controls: 0 for no effect and ±100 for the full control effect; potency is the fitted concentration of half-maximal effect.

SMILES	AmpC inh no detg	RE007 growth inh	AmpC detergent	AMA1-RON2 inh
Cc1ccc(NCc2ccncc2)c(Br)c1	1%	4%	-11%	?
N/C(=N\OC(=O)/C=C/c1ccccc1)c1ccccn1	-13%	-23%	1%	9%
Cc1ccc(NC(=O)c2cc(S(=O)(=O)N3CCCCC3)c[nH]2)cc1C	7.1µM*	11%	?	0%
O=C(Nc1ccc(Oc2ccccc2)cc1)c1ccc(Cn2c(=O)[nH]c3ccsc3c2=O)cc1	16µM*	7%	-6%	-7%
CCOC(=O)C1=C(C)N=C2c3ccccc3C(=O)C2C1c1ccc(Cl)cc1 (configuration not stated)	-44%	-10%	?	-17%
CC1CCc2nn(CC(=O)NCCN3CCOCC3)cc2C1 (configuration not stated)	11µM*	-6%	0%	-1%
COc1ccccc1-c1noc(-c2ccc(N3CCN(c4ccccc4)CC3)c([N+](=O)[O-])c2)n1	.	.	15%	.
Cc1ccc(N=Cc2cc(Cc3ccccc3Cl)cc([N+](=O)[O-])c2O)c(O)c1	-45%	-27%	4%	10µM*
COc1ccc(/C=C2\N=C(C)OC2=O)cc1OC	-21%	-5%	35µM*	-8%
O=C(/C(=C(\O)c1ccccc1)c1nc2ccccc2[nH]1)c1ccccc1	-45%	-26%	2%	34%
CC(C)CC(NC(=O)C(Cc1ccc(OCc2ccccc2)cc1)NC(=O)OC(C)(C)C)C(N)=O (configuration not stated)	7.1µM*	3%	3%	20%
CCOc1ccc(NC(=O)c2sc3nc4c(c(-c5ccc(OC)cc5)c3c2N)C(=O)CC(C)(C)C4)cc1	.	.	14%	.
CCN(CC)S(=O)(=O)c1ccc(C(=O)NCc2ccc3[nH]c4c(c3c2)CCCC4)cc1	25µM*	5%	-13%	-13%
Cc1ccc(N(CC(=O)N/N=C/c2cccc(Br)c2)S(C)(=O)=O)cc1	14µM*	12%	-12%	7%[11.6 µM]
CN(C)c1ccc(NC(=O)Nc2ccc3c(c2)c(=O)n(C)n3-c2ccccc2)cc1	.	-14%	.	20µM*
Cc1ccc(S(=O)(=O)c2ccc([N+](=O)[O-])o2)cc1	.	7.9µM*	.	-15%
CCCN1Cc2cccc(C(=O)Nc3cc(Cl)ccc3C)c2C1=O	.	.	-2%	.
Cc1ccc(NC(=O)/C=C/c2ccccc2)c(Br)c1	.	.	-13%	.
O=c1cc(N2CCc3ccccc3C2)[nH]c(=O)n1-c1ccccc1Cl	10µM*	3%	-1%	-2%
COc1cccc2c(=O)n(CC(=O)NC3CCCC3)ccc12	-8%	-11%	?	12%
COc1ccc(N2CCN(C(CNS(=O)(=O)c3ccc(OC)c(C)c3)c3ccco3)CC2)cc1 (configuration not stated)	.	.	-1%	.
NC[C@H](O)c1ccc(O)c(O)c1	-34%	-8%	-14%	2.8µM*
CCC1CCCCN1S(=O)(=O)c1ccc(C(=O)Nc2sc3c(c2C(=O)NC)CCC3)cc1 (configuration not stated)	.	.	4%	.
CCOc1ccccc1NC(=O)C(c1ccccc1)N1Cc2ccccc2C1=O (configuration not stated)	.	.	18%	.
COc1cc(/C=N/NC(=O)C(Cc2c[nH]c3ccccc23)NC(=O)OCC(C)C)cc([N+](=O)[O-])c1O (configuration not stated)	-52%	0%	-17%	6%
SMILES	AmpC inh no detg	RE007 growth inh	AmpC detergent	AMA1-RON2 inh
CCCCCC(=O)N(O)C1CC(=O)N(c2ccccc2)C1=O (configuration not stated)	-12%	10µM*	-18%	20%
CC(=O)N1CCc2cc(CNS(=O)(=O)c3cccs3)ccc21	.	.	7%	.
COc1ccc(-c2nc(CNC(=O)NC3CCCCC3)c(C)o2)cc1	.	.	-7%	.
CCOC(=O)C1CCCN(c2c(NCCN3CCCCC3C)c(=O)c2=O)C1 (configuration not stated)	3.5µM*	0%	?	-2%
Cc1onc(-c2c(Cl)cccc2Cl)c1C(=O)N[C@@H]1C(=O)N2[C@@H]1SC(C)(C)[C@@H]2C(=O)O	0.1µM*!	5%[18.4 µM]	0.045µM*	11%
Cc1ccc(C(=O)n2nc(C)c(S(=O)(=O)N3CCCCCC3)c2C)cc1C	.	.	-1%	.
O=C(Nc1ccccc1)Nc1sccc1-c1nc2ccccc2s1	14µM*	0%	8%	20%
Cc1ccc(C)c2[nH]c(=O)c(CCNC(=O)c3ccc(S(=O)(=O)N(C)C)cc3)cc12	2.8µM*	-11%	-15%	-6%
